# Source: PubChem (National Center for Advancing Translational Sciences (NCATS))
# G9a inh = qHTS Assay for Inhibitors of Histone Lysine Methyltransferase G9a; G9a H3K9 monomethylation, AlphaScreen, 2 h; hit rate 8.8% among 350,000; Histone-lysine N-methyltransferase EHMT2 (Homo sapiens), Q96KQ7; Potency, µM (top dose mostly 102 µM), inactives show at the top dose activity, negative = inhibition, most hits filed as inhibitors; also: potency is read from the fitted curve at half-maximal effect; % is scaled to controls: 0 for no effect and ±100 for the full control effect; nearly all actives have a fitted effect of over 75% in size
#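 Methyltransferase reactions run at room temperature for 2 h (20 nM enzyme, 500 nM biotin-H3K9 peptide, 20 uM SAM) after a 15 min compound preincubation; product detected by AlphaScreen beads and anti-H3K9me1 antibody.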
# BAZ2B block = qHTS Assay for Inhibitors of BAZ2B; AlphaScreen BAZ2B-H3K14Ac peptide displacement; Potency, µM (top dose mostly 114 µM), without a hit: top-dose activity change, negative = inhibition, usual class: inhibitors; hit rate 4.4% among 360,000; also: potency is read from the fitted curve at half-maximal effect; % is scaled to controls: 0 for no effect and ±100 for the full control effect; nearly all actives have a fitted effect of over 60% in size
#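 BAZ2B 50 nM plus b-H3(5-23)K14Ac 50 nM, PBS pH 7.4/0.01% Tween-20, 30 min RT; compound added (max 110 uM), 30 min RT; streptavidin donor/Ni-chelate acceptor beads 10 ug/mL final, 20 min dark; AlphaScreen read.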
# HP1b chromo inh = HTS for Inhibitors of HP1-beta Chromodomain Interactions with Methylated Histone Tails; hit rate 0.56% among 390,000; Chromobox protein homolog 1 (Homo sapiens), P83916; AID 540317, 2011; Potency, µM (doses to about 114 µM), for the others: at the top dose activity change, negative = inhibition, usual class: inhibitors; AlphaScreen HP1-beta / biotin-H3K9me3 peptide binding; also: potency is read from the fitted curve at half-maximal effect; nearly all actives have a fitted effect of over 70% in size
# Target sequence (P83916 whole entry, looked up): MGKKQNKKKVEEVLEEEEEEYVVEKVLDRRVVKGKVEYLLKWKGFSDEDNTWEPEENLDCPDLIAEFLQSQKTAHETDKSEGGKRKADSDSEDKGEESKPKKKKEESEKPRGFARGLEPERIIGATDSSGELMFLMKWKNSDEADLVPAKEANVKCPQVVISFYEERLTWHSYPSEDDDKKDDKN
#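 AlphaScreen: HP1-beta (50 nM) preformed 30 min with biotin-H3(1-18)K9me3 peptide (50 nM) in PBS pH 7.4, 0.01% Tween-20. Compound added for 30 min at RT, then streptavidin donor/nickel chelate acceptor beads (10 ug/mL) for 30 min.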
# L3MBTL1 block = qHTS Assay for the Inhibitors of L3MBTL1. Lethal(3)malignant brain tumor-like protein 1 (Homo sapiens), Q9Y468. AlphaScreen L3MBTL1–H3K9me1 peptide binding. Potency, µM (series often up to 57.1 µM), inactives show at the top dose activity, negative = inhibition, actives largely listed as inhibitors. hit rate 0.66% among 230,000. AID 485360, 2010; also: potency is read from the fitted curve at half-maximal effect; % is scaled to controls: 0 for no effect and ±100 for the full control effect; nearly all actives have a fitted effect of over 60% in size
#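 L3MBTL1 50 nM + b-AHA-H3(1-15)K9me1 75 nM, 30 min RT; compound added, 30 min RT; streptavidin donor/Ni-chelate acceptor beads 10 ug/mL each final, 30 min RT dark; AlphaScreen read.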
# PI5P4Ka inh = qHTS for Inhibitors of phosphatidylinositol 5-phosphate 4-kinase (PI5P4K); Phosphatidylinositol 5-phosphate 4-kinase type-2 alpha (Homo sapiens), P48426; PI5P4Kalpha enzyme, ADP-Glo luminescence, 60 min; stronger effect = lower value; max response, %; hit rate 1.2% among 330,000; active = max response of -50% or lower; inconclusive = between -30% and -50%; inactive = -30% or higher; also: value at the top dose of about 77 µM; % is scaled to controls: 0 for no effect and ±100 for the full control effect
# Target sequence (P48426 whole entry, looked up): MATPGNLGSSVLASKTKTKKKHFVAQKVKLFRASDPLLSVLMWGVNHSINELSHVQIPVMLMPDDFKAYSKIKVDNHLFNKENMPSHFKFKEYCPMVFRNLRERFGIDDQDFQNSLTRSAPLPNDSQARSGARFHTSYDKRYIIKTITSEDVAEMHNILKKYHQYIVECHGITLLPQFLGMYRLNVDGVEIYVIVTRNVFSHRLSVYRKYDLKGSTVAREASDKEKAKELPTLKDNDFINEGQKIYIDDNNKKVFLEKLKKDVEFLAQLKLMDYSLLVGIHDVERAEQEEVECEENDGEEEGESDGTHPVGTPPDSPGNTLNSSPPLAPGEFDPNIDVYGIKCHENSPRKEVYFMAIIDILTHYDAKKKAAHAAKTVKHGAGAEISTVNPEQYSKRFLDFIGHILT
#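 Luminescence from ADP-Glo served as readout of PI5P4Kalpha activity in a qHTS format. Reaction: enzyme, substrate, compound, ATP at 5 microM final, 60 min at RT.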
# JMJD2A Tudor = qHTS Assay for Inhibitors of JMJD2A-Tudor Domain. Lysine-specific demethylase 4A (Homo sapiens), O75164. AlphaScreen JMJD2A-Tudor / H3K4me3 peptide binding. Potency, µM (highest dose often 114 µM), for the others: at the highest dose activity change, negative = inhibition, most hits filed as inhibitors. hit rate 4.4% among 390,000. AID 504339, 2011; also: potency is read from the fitted curve at half-maximal effect; % is scaled to controls: 0 for no effect and ±100 for the full control effect; nearly all actives have a fitted effect of over 50% in size
# Active calls of the source: *; ? = inconclusive; . = no result shown; ! = repeats disagree; [ ] = dose if it differs, or a comment. Hits are enriched below; roughly 11% of the tested compounds scored in any of these assays. Unless noted, calls follow the shape of the dose curve; as a rule, active = well fitted inhibition curve with a large enough effect; inconclusive = small, poorly fitted or top-dose-only effect; inactive = no such curve, though single readings can be large or run the other way.
SMILES,G9a inh,BAZ2B block,HP1b chromo inh,L3MBTL1 block,PI5P4Ka inh,JMJD2A Tudor
COc1ccc(C2Nc3ccccc3C(=O)N2Cc2ccccc2)cc1COc1cccc(C(F)(F)F)c1 (stereo unspecified),.,.,.,.,.,-11.6%
CC(C)C[C@@H](NC(=O)C1CCC(CNC(=O)[C@H](Cc2ccccc2)NC(=O)OC(C)(C)C)CC1)C(=O)O (stereo partly specified),?,1.9%,11.3%,.,1.6,28.2µM*
O=C(CN1CCN(Cc2ccccc2Cl)C1=O)NCc1ccccc1Cl,11.7%[59 µM],3.3%,43.8%,.,.,-1.0%
CCCCC(=O)NC(c1cccc([N+](=O)[O-])c1)c1c(OC(C)=O)ccc2ccccc12 (stereo unspecified),-51.0%[59 µM],?,-0.6%,-2.8%,3.2,-24.0%
O=C(NCCC1=CCCCC1)c1ccc2c(c1)N(Cc1cccc(Cl)c1)C(=O)c1ccccc1S2=O (stereo unspecified),-34.4%[59 µM],2.2%,4.5%,.,.,-2.9%
CCc1cc2c(cc3c(=O)n(CC(=O)NCCCN4CCCCCC4)nc(CC)n32)s1,50.1µM*,-17.6%,52.1%,.,-1.4,-1.3%
Cn1c(=O)c2cc(S(=O)(=O)NC(Cc3ccccc3)C(=O)NCc3ccco3)ccc2n(C)c1=O (stereo unspecified),63.1µM*,-33.8%,33.5%,.,6.3,-12.1%
Cc1cc(C)nc(NC(=O)C(C)C)n1,17.0%[2.33 µM],5.4%,37.7%,1.8%,8.2,3.8%
O=C(c1ccc(CSc2nc3ccncc3n2Cc2cccc(F)c2)cc1)N1CCCCCC1,2.2%[59 µM],-5.7%,25.2%,.,.,-22.8%
Cc1c(C(=O)Nc2ccccc2N2CCN(C)CC2)oc2ccc(F)cc12,31.6µM*,-30.6%,?,5.7%,-7.1,?
O=C(CCS(=O)(=O)c1cc(Br)cc2c1N(C(=O)C1CC1)CC2)NCc1ccccc1Cl,10.1%[59 µM],-3.8%,7.0%,.,.,-17.1%
CCc1cc(=O)oc2c(CNCc3ccccc3F)c(O)c(Cl)cc12,50.1µM*,?,39.7%,.,2.5,?
CC(=O)c1c(C)[nH]c(C(=O)OCC(=O)N2CCN(S(=O)(=O)c3ccc(C)cc3)CC2)c1C,1.2%[12.7 µM],50.1µM*,5.1%,0.8%,-2.3,-11.5%
CC(C)c1ccc(C(=O)Nc2ccc(N3CCOCC3)cc2)cc1,50.1µM*,-10.4%,22.9%,-11.3%,-4.3,-12.6%
Cc1[nH]n(-c2ccc(F)cc2)c(=O)c1C=Nc1ccc(S(=O)(=O)N(C)C)cc1,19.6%[59 µM],0.7%,26.6%,-10.0%,0.1,-7.4%
Cc1nc2nc(NC(=O)c3ccc(Cl)cc3)[nH]n2c(=O)c1Cc1ccccc1,-22.8%[59 µM],-36.4%,21.3%,.,.,-26.7%
COc1cc(NC(C)CCCNC(C)C)c2ncccc2c1OC (stereo unspecified),.,.,?,.,-11.1,0.891µM*
CCOC(=O)C(=Cc1ccc(N(C)C)cc1)C(=O)c1ccccc1,.,.,.,.,8.1,.
Cc1cccc(Nc2nc(C)nc3c2oc2ccccc23)c1,79.4µM*,?,27.5%,.,-9.2,-15.4%
COc1cc(N/N=C/c2ccc(N(C)C)cc2)ncn1,-4.9%,-33.8%,23.2%,?,-7.9,-27.5%
FC(F)(F)c1ccccc1-c1cncnc1NCc1ccccc1,9.2%[0.501 µM],.,.,.,.,.
CCOc1ccc(NC(=O)Cn2c(=O)n(Cc3ccccc3)c(=O)c3c4c(sc32)CN(C(C)=O)CC4)cc1,-19.9%[59 µM],-12.6%,30.0%,.,.,-12.4%
O=C(COc1ccccc1)NNc1c2ccccc2nc2ccccc12,33.3%[0.501 µM],-35.2%[57.1 µM],-13.0%,-17.3%,-6.6,-28.7%
CCn1c(-c2cc(-c3cc(C)ccc3C)nc3ccccc23)n[nH]c1=S,28.2µM*,?,15.2%,-1.0%,-8.2,56.2µM*
CCCSc1nc2c(c(=O)[nH]c(=O)n2C)n1CC(O)COc1ccccc1 (stereo unspecified),50.1µM*,2.1%,-2.7%,3.8%,1.6,-8.7%
SMILES,G9a inh,BAZ2B block,HP1b chromo inh,L3MBTL1 block,PI5P4Ka inh,JMJD2A Tudor
CCOc1ccc(CCNC(=O)Cn2ccc3cc(S(=O)(=O)N4CCCCCC4)ccc32)cc1,-23.5%[59 µM],-19.0%,30.2%,.,.,-8.3%
CC1(C)Cc2[nH]c(=O)c(C#N)cc2CS1,31.6µM*,8.4%,25.1%,-2.6%,-0.1,1.8%
CCC1CCCCN1C(=O)Cn1c(=O)n(CCCCCC(=O)NCc2ccc(F)cc2)c(=O)c2sccc21 (stereo unspecified),17.2%[59 µM],22.3%,62.5%,.,.,-3.1%
O=S(=O)(NCCN1CCOCC1)c1cccs1,39.8µM*,-0.7%,35.3%,16.8%,1.8,-9.9%
CCCSc1nsc(SCCC)c1C(N)=O,39.8µM*,-5.6%,38.4%,0.0%,-6.9,-20.1%
CC(C)(C)c1ccc(C(=O)NC(=S)Nc2ccc(N3CCOCC3)cc2)cc1,-13.2%,-12.3%,8.2%,6.6%,0.2,-17.1%
O=C(CC(=O)c1ccncc1)c1ccccc1,.,.,6.9%,.,9.6,31.6µM*
Cc1cc(C)cc(N=Cc2ccc([N+](=O)[O-])s2)c1,39.8µM*,25.1µM*,44.7µM*,8.91µM*,-4.0,20µM*
Cc1cccc(C(=O)NC2(C(F)(F)F)N=C(c3ccccc3)N(C3CCCCC3)C2=O)c1 (stereo unspecified),2.8%[59 µM],-16.6%,20.5%,.,.,-10.1%
Cc1cc(N2CCN(C)CC2)nc2ccc(NC(=O)Nc3ccccc3Br)cc12,?,-13.9%[57.1 µM],11.0%,.,.,-21.0%
CCc1cccc(NC(=O)CSc2ncccc2C(=O)Oc2ccccc2Cl)c1,?,-17.0%,39.7%,.,.,-12.3%
COc1ccc(NCC(=O)N/N=C/C(C)c2ccccc2)cc1 (stereo unspecified),28.2µM*,?,-20.9%,-19.4%,-11.5,?
CCCN1C(=O)C2(c3ccccc31)c1c(oc3ccccc3c1=O)C(=O)N2CCO (stereo unspecified),-29.1%[59 µM],-7.4%,19.4%,.,.,-7.3%
COc1cc(C(=S)N2CCN(C(c3ccccc3)c3ccccc3)CC2)cc(OC)c1O,7.94µM*,39.8µM*,?,-17.4%,-10.5,56.2µM*
COc1ccc(NC(=O)CCc2c(C)nc3nc(CNC(=O)OC(C)(C)C)nn3c2C)cc1OC,9.8%[59 µM],0.5%,19.3%,.,.,-13.8%
O=c1c2cc3c(cc2[nH]c(=S)n1Cc1ccco1)OCO3,39.8µM*,-24.6%,23.1%,-0.7%,-2.1,-6.9%
CCOc1ccc(N=Nc2cc(C(C)C)ccc2O)cc1,20µM*,5.62µM*,14.1µM*,28.2µM*,37.5,17.8µM*
COc1cc(NC(=O)c2ccc(C(=O)c3ccccc3)cc2)cc(OC)c1OC,.,0.2%,29.5%,.,-3.2,-1.4%
O=C(NC1CCCCC1)C(c1cccs1)N(CCCN1CCOCC1)C(=O)c1ccc(-c2ccccc2)[nH]1 (stereo unspecified),.,50.1µM*,?,-29.7%,20.4,?
O=C(CSc1nnnn1C1CCCCC1)Nc1ccccc1N1CCOCC1,35.5µM*,-27.4%,30.9%,0.2%,0.2,-9.9%
O=C(NCCNCc1cccs1)c1ccccc1F,6.31µM*,50.1µM*,?,-1.0%,2.7,3.55µM*
